Values joined by “and” are separate entries in the source; they are usually repeats but may differ in a detail not shown here. Identical values can stand only once. Active and inactive are the calls of the source. The calls were made as follows: active = hit-call score of the fitted dose curve at least 0.9, where 1 is the maximum; inactive = score below 0.9.
How the values were obtained:
[1] = read-out: Interleukin-6 (IL6), IL6 (gene 3569); assay: BSK_CASM3C_IL6: BioMAP Diversity Plus: CASM3C Assay for Interleukin-6 (IL6) Biomarker Activity for (AID 2283040); conditions: primary human coronary artery smooth muscle cells; actives raise or lower the signal
[2] = read-out: Tissue plasminogen activator (tPA), PLAT (gene 5327); assay: BSK_BE3C_tPA: BioMAP Diversity Plus: BE3C Assay for Tissue plasminogen activator (tPA) Biomarker Activity (AID 2283041); conditions: primary human bronchial epithelial cells; actives raise or lower the signal;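 as to outcome: tPA level quantified by ELISA one day after compound addition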
Summary of the method: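 Using human lung primary bronchial epithelial cells, tPA was measured by ELISA 24 h after dosing; data fitted relative to DMSO.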

[3] = read-out: Interleukin-8 (IL8), CXCL8 (gene 3576); assay: BSK_CASM3C_IL8: BioMAP Diversity Plus: CASM3C Assay for Interleukin-8 (IL8) Biomarker Activity (AID 2283042); conditions: primary human coronary artery smooth muscle cells; actives raise or lower the signal;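 also: IL-8 protein level quantified by ELISA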
[4] = read-out: Human Leukocyte Antigen - DR isotype (HLADR), HLA-DRA (gene 3122); assay: BSK_CASM3C_HLADR: BioMAP Diversity Plus: CASM3C Assay for Human Leukocyte Antigen - DR isotype (HLADR) Biomarker Activity (AID 2283043); conditions: primary human coronary artery smooth muscle cells; actives raise or lower the signal;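 also: cell-surface HLA-DR protein level quantified by ELISA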
[5] = read-out: Macrophage colony-stimulating factor (MCSF), CSF1 (gene 1435); assay: BSK_CASM3C_MCSF: BioMAP Diversity Plus: CASM3C Assay for Macrophage colony-stimulating factor (MCSF) Biomarker Activity (AID 2283044); conditions: primary human coronary artery smooth muscle cells; actives raise or lower the signal;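 also: M-CSF protein amount quantified by ELISA after 24 h exposure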
[6] = read-out: Low-density lipoprotein receptor (LDLR), LDLR (gene 3949); assay: BSK_CASM3C_LDLR: BioMAP Diversity Plus: CASM3C Assay for Low-density lipoprotein receptor (LDLR) Biomarker Activity (AID 2283045); conditions: primary human coronary artery smooth muscle cells; actives raise or lower the signal;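 also: LDLR protein level on the cell surface quantified by ELISA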
[7] = read-out: Monocyte Chemoattractant Protein-1 (MCP1), CCL2 (gene 6347); assay: BSK_CASM3C_MCP1: BioMAP Diversity Plus: CASM3C Assay for Monocyte Chemoattractant Protein-1 (MCP1) Biomarker Activity (AID 2283046); conditions: primary human coronary artery smooth muscle cells; actives raise or lower the signal;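 also: MCP-1 level quantified by ELISA 24 h after dosing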
[8] = BSK_CASM3C_Proliferation: Cell Proliferation Assessment in the BioMAP Diversity Plus: CASM3C Assay (AID 2283047); conditions: primary human coronary artery smooth muscle cells;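 also: sulforhodamine B total protein stain as relative cell number at 560 nm; sub-confluent cells exposed 48 h before staining; fitted both ways against DMSO so gain or loss of cell number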
[9] = read-out: Monokine induced gamma interferon (MIG), CXCL9 (gene 4283); assay: BSK_CASM3C_MIG: BioMAP Diversity Plus: CASM3C Assay for Monokine induced gamma interferon (MIG) Biomarker Activity (AID 2283048); conditions: primary human coronary artery smooth muscle cells; actives raise or lower the signal;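 also: MIG protein level measured by ELISA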
[10] = read-out: serum amyloid A (SAA), SAA1 (gene 6288); assay: BSK_CASM3C_SAA: BioMAP Diversity Plus: CASM3C Assay for serum amyloid A (SAA) Biomarker Activity (AID 2283049); conditions: primary human coronary artery smooth muscle cells; actives raise or lower the signal;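 also: SAA protein level quantified by ELISA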

SMILES	outcome [1]	outcome [2]	outcome [3]	outcome [4]	outcome [5]	outcome [6]	outcome [7]	outcome [8]	outcome [9]	outcome [10]	AC50 [1]	AC50 [2]	AC50 [3]	AC50 [4]	AC50 [5]	AC50 [6]	AC50 [7]	AC50 [8]	AC50 [9]	AC50 [10]
C=C(C)C(=O)OCCCCCCCCCCCC	inactive	inactive	inactive	inactive	inactive	inactive	inactive	inactive	inactive	inactive	–	–	–	–	–	–	–	–	–	–
CCOC(=O)C1=NOC(c2ccccc2)(c2ccccc2)C1	inactive	inactive	inactive	inactive	inactive	inactive	inactive	inactive	inactive	inactive	–	–	–	–	–	–	–	–	–	–
CCCCCCCO	inactive	inactive	inactive	inactive	inactive	inactive	inactive	inactive	inactive	inactive	–	–	–	–	–	–	–	–	–	–
CCNc1nc(NC(C)(C)C)nc(OC)n1	inactive	inactive	inactive	inactive	inactive	inactive	inactive	inactive	inactive	inactive	–	–	–	–	–	–	–	–	–	–
COc1ccc(C(=O)c2ccccc2)c(O)c1	inactive	inactive	inactive	inactive	inactive	inactive	inactive	inactive	inactive	inactive	–	–	–	–	–	–	–	–	–	–
C1CNCCN1	inactive	inactive	inactive	inactive	inactive	inactive	inactive	inactive	inactive	inactive	–	–	–	–	–	–	–	–	–	–
Nc1nc(N)nc(-c2ccccc2)n1	inactive	inactive	inactive	inactive	inactive	inactive	inactive	inactive	inactive	inactive	–	–	–	–	–	–	–	–	–	–
CCCCC1C(=O)N(c2ccccc2)N(c2ccccc2)C1=O	inactive	inactive	inactive	inactive	inactive	inactive	inactive	inactive	inactive	inactive	–	–	–	–	–	–	–	–	–	–
O=C(Cl)c1c(Cl)c(Cl)c(C(=O)Cl)c(Cl)c1Cl	inactive	inactive	inactive	inactive	inactive	inactive	inactive	inactive	inactive	inactive	–	–	–	–	–	–	–	–	–	–
Cc1c(O)cccc1O	inactive	inactive	inactive	inactive	inactive	inactive	inactive	inactive	inactive	inactive	–	–	–	–	–	–	–	–	–	–
CC/C=C\C/C=C\C/C=C\CCCCCCCC(=O)OC	–	–	–	–	–	–	–	–	–	–	31.5 µM (active)	9.51 µM (active)	32.2 µM (active)	12.1 µM (active)	22.6 µM (active)	28.7 µM (active)	29.7 µM (active)	8.6 µM (active)	29.3 µM (active)	26 µM (active)
O=C1CCCCCCCCCCCN1	inactive	inactive	inactive	inactive	inactive	inactive	inactive	inactive	inactive	inactive	–	–	–	–	–	–	–	–	–	–
CC(C)[N+](C)(CCOC(=O)C1c2ccccc2Oc2ccccc21)C(C)C	inactive	inactive	inactive	inactive	inactive	inactive	inactive	inactive	inactive	inactive	–	–	–	–	–	–	–	–	–	–
CCOC(=O)/C=C\C(=O)OCC	inactive	inactive	inactive	inactive	inactive	inactive	inactive	inactive	inactive	inactive	–	–	–	–	–	–	–	–	–	–
CCc1cccc(C)c1N(C(=O)CS(=O)(=O)O)C(C)COC (stereo not given)	inactive	inactive	inactive	inactive	inactive	inactive	inactive	inactive	inactive	inactive	–	–	–	–	–	–	–	–	–	–
Fc1ccc(Br)cc1	inactive	inactive	inactive	inactive	inactive	inactive	inactive	inactive	inactive	inactive	–	–	–	–	–	–	–	–	–	–
c1ccc2c(c1)[nH]c1ccccc12	inactive	inactive	inactive	inactive	inactive	inactive	inactive	inactive	inactive	inactive	–	–	–	–	–	–	–	–	–	–
Oc1ccccc1Cc1ccccc1O	inactive	–	inactive	inactive	inactive	inactive	inactive	inactive	inactive	inactive	–	13.4 µM (active) and 10.2 µM (active)	–	–	–	–	–	–	–	–
C=CC(=O)NC(C)(C)C	inactive	inactive	inactive	inactive	inactive	inactive	inactive	inactive	inactive	inactive	–	–	–	–	–	–	–	–	–	–
CCOC(=O)C1=NN(c2ccc(Cl)cc2Cl)C(C)(C(=O)OCC)C1 (stereo not given)	inactive	inactive	inactive	inactive	inactive	inactive	inactive	inactive	inactive	inactive	–	–	–	–	–	–	–	–	–	–
CCCCCCCCC(CO)CCCCCC (stereo not given)	inactive	inactive	inactive	inactive	inactive	inactive	inactive	inactive	inactive	inactive	–	–	–	–	–	–	–	–	–	–
Nc1ccc(C(=O)O)cc1	inactive	inactive	inactive	inactive	inactive	inactive	inactive	inactive	inactive	inactive	–	–	–	–	–	–	–	–	–	–
CC(C)CCCCCOC(=O)CS	inactive	inactive	inactive	inactive	inactive	inactive	inactive	inactive	inactive	inactive	–	–	–	–	–	–	–	–	–	–
CCCCCCOC(=O)CCCCC(=O)OCCCCCC	inactive	inactive	inactive	inactive	inactive	inactive	inactive	inactive	inactive	inactive	–	–	–	–	–	–	–	–	–	–
CC/C=C\CCOC(=O)c1ccccc1O	–	–	inactive	–	–	–	–	inactive	inactive	–	3.97 µM (active)	20 µM (active)	–	32.9 µM (active)	31.6 µM (active)	14.4 µM (active)	20 µM (active)	–	–	20 µM (active)
C=CCCCCCCCCC=O	inactive	inactive	inactive	inactive	inactive	inactive	inactive	inactive	inactive	inactive	–	–	–	–	–	–	–	–	–	–
CCCCCCC=O	inactive	inactive	inactive	inactive	inactive	inactive	inactive	–	inactive	inactive	–	–	–	–	–	–	–	0.22 µM (active)	–	–
C=CC(=O)NCOCCCC	inactive	inactive	inactive	inactive	inactive	inactive	inactive	inactive	inactive	inactive	–	–	–	–	–	–	–	–	–	–
c1ccc2sc(SSN3CCOCC3)nc2c1	–	–	–	–	–	inactive	–	–	–	–	12 µM (active)	12.5 µM (active)	20 µM (active)	4.62 µM (active)	6.94 µM (active)	–	8.56 µM (active)	2.19 µM (active)	15.8 µM (active)	5.46 µM (active)
CCN1CN(CC)CN(CC)C1	inactive	inactive	inactive	inactive	inactive	inactive	inactive	inactive	inactive	inactive	–	–	–	–	–	–	–	–	–	–
